Test results published in PubChem BioAssay AID1508601 (ICCB-Longwood Screening Facility, Harvard Medical School, 2020).
Hit rate of the full screen: of about 5,700 compounds, about 85 (1%) were called active. No stated cut-off is given here; in the data, active means p53-positive nuclei above about 36% (passing the limit was not always enough); inactive means the rest. Many of the other results were omitted from the sample, so actives are more common in it than they were.

Legend:
[1] = nuclear p53 accumulation, HPV+ cells – imaging, p53-positive nuclei imaging, 24 h, 48 h (AID 1508601); conditions: 24/48 h
[2] = target: Cellular tumor antigen p53 (Homo sapiens) (UniProt P04637); assay: as above; conditions: 24/48 h, stronger effect = higher value
Cellular tumor antigen p53 (Homo sapiens), sequence (P04637 whole entry, looked up): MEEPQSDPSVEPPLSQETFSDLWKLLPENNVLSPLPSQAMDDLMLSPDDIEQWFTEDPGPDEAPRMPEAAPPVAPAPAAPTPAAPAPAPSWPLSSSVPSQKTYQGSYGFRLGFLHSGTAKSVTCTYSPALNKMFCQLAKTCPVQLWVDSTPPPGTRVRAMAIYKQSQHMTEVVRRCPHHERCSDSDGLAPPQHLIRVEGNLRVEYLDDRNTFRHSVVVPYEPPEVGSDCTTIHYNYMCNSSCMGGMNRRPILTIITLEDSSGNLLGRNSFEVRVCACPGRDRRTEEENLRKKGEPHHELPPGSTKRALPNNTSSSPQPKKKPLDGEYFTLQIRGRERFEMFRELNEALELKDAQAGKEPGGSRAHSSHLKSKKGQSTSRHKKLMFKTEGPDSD

[3] = measured here: cell number at 24 h, Library stock concentration: 80 uM
[4] = measured here: cell number at 24 h, Library stock concentration: 400 uM
[5] = measured here: cell number at 24 h, Library stock concentration: 2 mM
[6] = measured here: cell number at 24 h, Library stock concentration: 10 mM
[7] = measured here: cell number at 48 h, Library stock concentration: 80 uM
[8] = measured here: cell number at 48 h, Library stock concentration: 400 uM
[9] = measured here: cell number at 48 h, Library stock concentration: 2 mM
[10] = measured here: cell number at 48 h, Library stock concentration: 10 mM
[11] = Library stock concentration: 80 uM
[12] = Library stock concentration: 400 uM
[13] = Library stock concentration: 2 mM
[14] = Library stock concentration: 10 mM
[15] = measured here: p53 positive nuclei at 24 h, Library stock concentration: 80 uM
[16] = measured here: p53 positive nuclei at 24 h, Library stock concentration: 400 uM
[17] = measured here: p53 positive nuclei at 24 h, Library stock concentration: 2 mM
[18] = measured here: p53 positive nuclei at 24 h, Library stock concentration: 10 mM
[19] = measured here: cell number at 24 h, Library stock concentration: 3.33 mM
[20] = measured here: cell number at 48 h, Library stock concentration: 3.33 mM
[21] = Library stock concentration: 3.33 mM
[22] = measured here: p53 positive nuclei at 24 h, Library stock concentration: 3.33 mM
[23] = measured here: cell number at 24 h, concentration not given here
[24] = measured here: cell number at 48 h, concentration not given here
[25] = measured here: p53 positive nuclei at 24 h, concentration not given here

Q: With `CCN1CCN(Cc2ccc(Nc3ncc4c(n3)N(C)c3ccccc3C(=O)N4C)cc2C(F)(F)F)CC1` as the compound, how does the nuclei count, normalised [1, 3] read?
A: The nuclei count, normalised was 77.9%.

Q: And the nuclei count, normalised [1, 4]?
A: The nuclei count, normalised was 81%.

Q: And the nuclei count, normalised [1, 5]?
A: The nuclei count, normalised was 52.5%.

Q: What about the nuclei count, normalised [1, 6] of the same compound?
A: The nuclei count, normalised was 35.9%.

Q: And the nuclei count, normalised [1, 7]?
A: Its nuclei count, normalised is 81.7%.

Q: And the nuclei count, normalised [1, 8]?
A: The nuclei count, normalised was 83.6%.

Q: And the nuclei count, normalised [1, 9]?
A: Its nuclei count, normalised is 35.4%.

Q: And the nuclei count, normalised [1, 10]?
A: Its nuclei count, normalised is 19.9%.

Q: And the p53-positive nuclei, normalised [2, 11]?
A: Its p53-positive nuclei, normalised is -0.0235% (inactive).

Q: And the p53-positive nuclei, normalised [2, 12]?
A: Its p53-positive nuclei, normalised is -0.051% (inactive).

Q: And the p53-positive nuclei, normalised [2, 13]?
A: The p53-positive nuclei, normalised was 1.78% (inactive).

Q: And the p53-positive nuclei, normalised [2, 14]?
A: Its p53-positive nuclei, normalised is 22.4% (inactive).

Q: And the p53-positive nuclei, normalised [2, 15]?
A: The p53-positive nuclei, normalised was -0.148%.

Q: What about the p53-positive nuclei, normalised [2, 16] of the same compound?
A: The p53-positive nuclei, normalised was -0.0416%.

Q: What about the p53-positive nuclei, normalised [2, 17] of the same compound?
A: Its p53-positive nuclei, normalised is -0.148%.

Q: What about the p53-positive nuclei, normalised [2, 18] of the same compound?
A: The p53-positive nuclei, normalised was 33.5%.

Q: For `CC1CCO[C@H]2Cn3cc(C(=O)NCc4ccc(F)cc4F)c(=O)c(O)c3C(=O)N12` (some centres not stated), which nuclei count, normalised [1, 19] is on record?
A: Its nuclei count, normalised is 106%.

Q: What about the nuclei count, normalised [1, 20] of the same compound?
A: The nuclei count, normalised was 103%.

Q: And the p53-positive nuclei, normalised [2, 21]?
A: Its p53-positive nuclei, normalised is -0.143% (inactive).

Q: What about the p53-positive nuclei, normalised [2, 22] of the same compound?
A: The p53-positive nuclei, normalised was -0.188%.

Q: For `CCCCC[C@H](O)/C=C/[C@H]1C2CC(CO2)[C@@H]1C/C=C\CCCC(=O)O` (some centres not stated), which nuclei count, normalised [1, 23] is on record?
A: The nuclei count, normalised was 83.4%.

Q: And the nuclei count, normalised [1, 24]?
A: Its nuclei count, normalised is 84.7%.

Q: And the p53-positive nuclei, normalised ([2]; concentration not given here)?
A: Its p53-positive nuclei, normalised is 0.109% (inactive).

Q: And the p53-positive nuclei, normalised [2, 25]?
A: The p53-positive nuclei, normalised was 0.00988%.

Q: For `CN1CCN(C(=S)SSC(=S)N2CCN(C)CC2)CC1`, which nuclei count, normalised [1, 3] is on record?
A: Its nuclei count, normalised is 108%.

Q: And the nuclei count, normalised [1, 4]?
A: The nuclei count, normalised was 109%.

Q: What about the nuclei count, normalised [1, 5] of the same compound?
A: Its nuclei count, normalised is 60.3%.

Q: And the nuclei count, normalised [1, 6]?
A: The nuclei count, normalised was 52.3%.

Q: What about the nuclei count, normalised [1, 7] of the same compound?
A: The nuclei count, normalised was 109%.

Q: What about the nuclei count, normalised [1, 8] of the same compound?
A: Its nuclei count, normalised is 109%.

Q: And the nuclei count, normalised [1, 9]?
A: The nuclei count, normalised was 53.9%.

Q: And the nuclei count, normalised [1, 10]?
A: Its nuclei count, normalised is 37.3%.

Q: What about the p53-positive nuclei, normalised [2, 11] of the same compound?
A: The p53-positive nuclei, normalised was -0.131% (inactive).

Q: And the p53-positive nuclei, normalised [2, 12]?
A: The p53-positive nuclei, normalised was -0.138% (inactive).

Q: And the p53-positive nuclei, normalised [2, 13]?
A: The p53-positive nuclei, normalised was 39.2% (active).

Q: What about the p53-positive nuclei, normalised [2, 14] of the same compound?
A: The p53-positive nuclei, normalised was 89.9% (active).

Q: And the p53-positive nuclei, normalised [2, 15]?
A: The p53-positive nuclei, normalised was -0.116%.

Q: And the p53-positive nuclei, normalised [2, 16]?
A: The p53-positive nuclei, normalised was -0.0641%.

Q: And the p53-positive nuclei, normalised [2, 17]?
A: Its p53-positive nuclei, normalised is 99.7%.

Q: What about the p53-positive nuclei, normalised [2, 18] of the same compound?
A: Its p53-positive nuclei, normalised is 111%.

Q: What does the source list for `CCN(CC)C(=O)N1CCN(C)CC1`?
A: nuclei count, normalised [1, 23]: 108%; nuclei count, normalised [1, 24]: 102%; p53-positive nuclei, normalised ([2]; concentration not given here): 0.000717% (inactive); p53-positive nuclei, normalised [2, 25]: -0.0826%

Q: With `CC(C)(CO)c1cc2cc(NC(=O)C3(c4ccc5c(c4)OC(F)(F)O5)CC3)c(F)cc2n1CC(O)CO` (configuration not stated) as the compound, how does the nuclei count, normalised [1, 3] read?
A: The nuclei count, normalised was 99.2%.

Q: What about the nuclei count, normalised [1, 4] of the same compound?
A: Its nuclei count, normalised is 104%.

Q: And the nuclei count, normalised [1, 5]?
A: The nuclei count, normalised was 106%.

Q: What about the nuclei count, normalised [1, 19] of the same compound?
A: Its nuclei count, normalised is 118%.

Q: And the nuclei count, normalised [1, 6]?
A: The nuclei count, normalised was 113%.

Q: What about the nuclei count, normalised [1, 7] of the same compound?
A: Its nuclei count, normalised is 105%.

Q: What about the nuclei count, normalised [1, 8] of the same compound?
A: Its nuclei count, normalised is 107%.

Q: What about the nuclei count, normalised [1, 9] of the same compound?
A: The nuclei count, normalised was 110%.

Q: What about the nuclei count, normalised [1, 20] of the same compound?
A: Its nuclei count, normalised is 120%.

Q: What about the nuclei count, normalised [1, 10] of the same compound?
A: Its nuclei count, normalised is 111%.

Q: What about the p53-positive nuclei, normalised [2, 11] of the same compound?
A: The p53-positive nuclei, normalised was 0.0351% (inactive).

Q: And the p53-positive nuclei, normalised [2, 12]?
A: The p53-positive nuclei, normalised was 0.0964% (inactive).

Q: What about the p53-positive nuclei, normalised [2, 13] of the same compound?
A: Its p53-positive nuclei, normalised is -0.0537% (inactive).

Q: What about the p53-positive nuclei, normalised [2, 21] of the same compound?
A: The p53-positive nuclei, normalised was -0.0559% (inactive).

Q: And the p53-positive nuclei, normalised [2, 14]?
A: Its p53-positive nuclei, normalised is 0.115% (inactive).

Q: What about the p53-positive nuclei, normalised [2, 15] of the same compound?
A: The p53-positive nuclei, normalised was 0.0925%.

Q: And the p53-positive nuclei, normalised [2, 16]?
A: The p53-positive nuclei, normalised was 0.0862%.

Q: And the p53-positive nuclei, normalised [2, 17]?
A: The p53-positive nuclei, normalised was -0.0708%.

Q: And the p53-positive nuclei, normalised [2, 22]?
A: The p53-positive nuclei, normalised was -0.244%.

Q: What about the p53-positive nuclei, normalised [2, 18] of the same compound?
A: The p53-positive nuclei, normalised was 0.119%.

Q: What does the source list for `O=C(c1cc(-c2cncnc2)nc2cc(F)ccc12)N1CCCC1Cc1cccnc1` (configuration not stated)?
A: nuclei count, normalised [1, 23]: 109%; nuclei count, normalised [1, 24]: 110%; p53-positive nuclei, normalised ([2]; concentration not given here): 0.0107% (inactive); p53-positive nuclei, normalised [2, 25]: 0.143%

Q: For `O=C1CN2Cc3c(ccc(Cl)c3Cl)N=C2N1`, which nuclei count, normalised ([1]; measured here: cell number at 24 h, Library stock concentration: 46 uM) is on record?
A: The nuclei count, normalised was 88.7%.

Q: And the nuclei count, normalised ([1]; measured here: cell number at 24 h, Library stock concentration: 278 uM)?
A: The nuclei count, normalised was 80.4%.

Q: And the nuclei count, normalised ([1]; measured here: cell number at 24 h, Library stock concentration: 1.67 mM)?
A: The nuclei count, normalised was 83.9%.

Q: What about the nuclei count, normalised [1, 19] of the same compound?
A: Its nuclei count, normalised is 57.2%.

Q: What about the nuclei count, normalised [1, 6] of the same compound?
A: The nuclei count, normalised was 75.8%.

Q: What about the nuclei count, normalised ([1]; measured here: cell number at 48 h, Library stock concentration: 46 uM) of the same compound?
A: Its nuclei count, normalised is 45.1%.

Q: And the nuclei count, normalised ([1]; measured here: cell number at 48 h, Library stock concentration: 278 uM)?
A: Its nuclei count, normalised is 38.3%.

Q: What about the nuclei count, normalised ([1]; measured here: cell number at 48 h, Library stock concentration: 1.67 mM) of the same compound?
A: Its nuclei count, normalised is 40.9%.

Q: And the nuclei count, normalised [1, 20]?
A: Its nuclei count, normalised is 24.8%.

Q: And the nuclei count, normalised [1, 10]?
A: The nuclei count, normalised was 40.2%.

Q: What about the p53-positive nuclei, normalised ([2]; Library stock concentration: 46 uM) of the same compound?
A: Its p53-positive nuclei, normalised is 85.8% (active).

Q: What about the p53-positive nuclei, normalised ([2]; Library stock concentration: 278 uM) of the same compound?
A: Its p53-positive nuclei, normalised is 88.2% (active).

Q: And the p53-positive nuclei, normalised ([2]; Library stock concentration: 1.67 mM)?
A: Its p53-positive nuclei, normalised is 89.8% (active).

Q: And the p53-positive nuclei, normalised [2, 21]?
A: Its p53-positive nuclei, normalised is 84.4% (active).

Q: And the p53-positive nuclei, normalised [2, 14]?
A: The p53-positive nuclei, normalised was 87% (active).

Q: What about the p53-positive nuclei, normalised ([2]; measured here: p53 positive nuclei at 24 h, Library stock concentration: 46 uM) of the same compound?
A: Its p53-positive nuclei, normalised is 5.38%.

Q: What about the p53-positive nuclei, normalised ([2]; measured here: p53 positive nuclei at 24 h, Library stock concentration: 278 uM) of the same compound?
A: The p53-positive nuclei, normalised was 6.86%.

Q: What about the p53-positive nuclei, normalised ([2]; measured here: p53 positive nuclei at 24 h, Library stock concentration: 1.67 mM) of the same compound?
A: Its p53-positive nuclei, normalised is 6.48%.

Q: And the p53-positive nuclei, normalised [2, 22]?
A: The p53-positive nuclei, normalised was 11%.

Q: And the p53-positive nuclei, normalised [2, 18]?
A: The p53-positive nuclei, normalised was 6.76%.

Q: Which results are given for `O=C1OC2(c3ccc(O)cc3Oc3cc(Oc4ccc(O)cc4)ccc32)c2ccccc21` (configuration not stated)?
A: nuclei count, normalised [1, 23]: 105%; nuclei count, normalised [1, 24]: 107%; p53-positive nuclei, normalised ([2]; concentration not given here): -0.0688% (inactive); p53-positive nuclei, normalised [2, 25]: -0.118%
